In publication PMC5540273 (PLoS ONE, 2017):

These compounds were tested on AKT3. Conditions: concentration: 1 μM, replicates: in singlicate; n = 1.
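Note: KINOMEscan kinase panel screen.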

SMILES | %Inh
N#Cc1ccc(Oc2ccc(Nc3ncnc4cc[nH]c34)cc2Cl)cc1 | 0%
Cc1cc(N2CCC(NS(=O)(=O)c3ccc(F)cc3)CC2)nc(Nc2cccc(C#N)c2)n1.O=C(O)C(F)(F)F [GSK1653537] | 0%
O=C(NCCCN1CCCC1=O)c1cnc(NCc2cc(Cl)ccc2Cl)nc1NC1CCNCC1 | 0%
c1ccc(-c2ccc3c(-c4ccnc(Nc5ccc6c(c5)OCCO6)n4)cnn3n2)cc1 [GW818941] | 18%
CNc1nccc(-c2c(-c3ccc(F)cc3)ncn2CCCN2CCOCC2)n1 [SB-222516] | 14%
C[C@@H]1CCN(C(=O)CO)C[C@@H]1N(C)c1ncnc2[nH]ccc12 | 7%
Cn1ccc2ncnc(Oc3ccc(NC(=O)Nc4cccnc4)c(Cl)c3)c21 | 0%
O=C(c1ccc(-c2cc(-c3c[nH]nc3-c3ccccn3)ccn2)cc1)N1CCCC1 [GW792479] | 0%
O=C(Nc1n[nH]c2nc(-c3ccco3)c(Br)cc12)c1ccc(CN2CCCC2)cc1.O=C(O)[C@H](O)[C@@H](O)C(=O)O [SB-742352] | 8%
Nc1n[nH]c2nnc(-c3ccccc3)cc12 [SB-517389] | 0%
Oc1ccc2ncnc(Nc3ccc(OCc4ccccc4)cc3)c2c1 [GI262866] | 0%
O=C(CCO)NCCn1ccc2ncnc(Nc3ccc(Oc4cccc(C(F)(F)F)c4)c(Cl)c3)c21 | 0%
Nc1nc(-c2cccnc2)c(-c2ccnc3ccccc23)s1 [GW684083] | 0%
